LMP1 NFkB inh – Epstein-Barr LMP1 NF-kappaB reporter inhibition; AID 504558; 350,000 compounds, 0.69% hits; inhibition, % at 12.5 µM; LMP1-induced NF-kappaB luciferase reporter cells, luminescence; in the data active = inhibition above about 41%;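 note: 0% = neutral control wells and 100% = reference inhibitor control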
TWEAK-Fn14 inh – inhibitors of TWEAK-Fn14 interaction signaling; TWEAK-stimulated Fn14 reporter cells, luciferase luminescence, 8 h; inhibition, % at 10 µM; 360,000 compounds, 2% hits; in the data active = inhibition above about 50%
aDG glyco act – increases alpha dystroglycan glycosylation; activation, % at 10 µM; Pro5-aDG cells, alpha-DG glycosylation AlphaScreen (IIH6); 0% Pro5, 100% B10-LARGE cell signal; 360,000 compounds, 0.22% hits; AID 624168;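 active = activation of at least 8% versus controls, or a plate z-score of at least 8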;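 note: Pro5 are CHO cells carrying HIG-tagged alpha-DG that lacks glycosylation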
LGR2 inh – Drosophila LGR2 receptor signaling inhibition | HEK293 LGR2, CRE-luciferase, bursicon-stimulated, 4 h | inhibition, % at 9.99 µM | 380,000 compounds, 0.35% hits | AID 720647;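 active = drop in luminescence signal, shown as inhibition above about 50% in the replicate tests, limit read from the data, passing the limit was not always enough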;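 note: agonist challenge used bursicon conditioned medium at about half maximal strength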
TROY signal inh – TROY signaling inhibition; Q293 LMP1-TROYcd NF-kB luciferase reporter, 4 h; inhibition, % at 10 µM; 360,000 compounds, 0.98% hits; AID 1347056;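 active = compounds whose plate-normalised and pattern-corrected inhibition of the luciferase reporter signal at the single screening dose is 50% or more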
HSP90 refold inh – blocks HSP90-mediated luciferase refolding in reticulocyte lysate; inhibition, % at 5.6 µM; Rabbit reticulocyte lysate, luciferase refolding luminescence, 3 h; 290,000 compounds, 0.91% hits;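 active = inhibition above the screen-wide mean plus 3 SD, computed separately per campaign, cut at about 16% in these data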;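 note: 0% = DMSO wells and 100% = 60 µM geldanamycin wells; inhibitors lower the luminescence because luciferase stays unfolded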
Numbers without * were called inactive; nt = no result given. Compounds with a hit are over-represented: about 2.6% of the library has one in this group of screens.

SMILES	LMP1 NFkB inh	TWEAK-Fn14 inh	aDG glyco act	LGR2 inh	TROY signal inh	HSP90 refold inh
CCCCCCCC[n+]1cccc(C(=O)N(CC)CC)c1	-2.1	17.6	-0.1	nt	3.5	0.9
CCCC(C)NC(C)C(=O)NC1CCCC1 (stereo not drawn)	66.4*	-5.0	-0.3	18.8	13.3	0.1
COc1ccc2c3c([nH]c2c1)[C@H](CO)N(C(=O)c1ccc(F)cc1)CC31CCN(C(=O)CC2CC2)CC1	nt	nt	nt	-4.6	nt	nt
Cc1cc(NC(=O)Cn2cc([N+](=O)[O-])cn2)no1	-7.5	-4.0	-0.1	1.3	88.2*	-0.2
O=C(C[C@H]1C[C@@H]2c3cc(NC(=O)Nc4ccccc4F)ccc3O[C@@H]2[C@H](CO)O1)NCC1CC1	nt	nt	nt	-13.3	nt	nt
Cc1ccc(Sc2c([N+](=O)[O-])c(=O)n(C)c3ccccc23)cc1	1.7	-101.9	-0.2	-2.4	67.8*	4.3
C=C1/C(=C\C=C2/CCC[C@]3(C)[C@@H]([C@H](C)CCCC(C)(C)O)CC[C@@H]23)C[C@@H](O)C[C@@H]1O	nt	nt	nt	nt	nt	25.6*
CC(C)c1ccc(CNNC(=O)c2ccccc2)cc1	-23.3	-0.7	0.0	-82.1	-30.5	-1.7
C(=C\c1ccccc1)/CN1CCN(C(c2cc3ccccc3o2)c2nnnn2-c2ccc3c(c2)OCCO3)CC1 (stereo not drawn)	nt	68.5*	-0.4	-4.1	-0.5	nt
Cc1ccc(/C=C2/NC(=O)N(c3ccccc3)C2=O)o1	-16.2	7.9	-0.1	nt	24.9	-2.9
Cc1ccc2nc(-c3sc4nc(C)ccc4c3N)[nH]c2c1	-54.5	71.2*	0.3	nt	24.7	11.7
N#C[C@@H]1[C@@H](c2ccccc2-c2cccc(F)c2)[C@H](CO)N1C(=O)C1CCC1	nt	nt	nt	9.3	nt	nt
CC(C)C#Cc1cnc2c(c1)C(=O)N([C@@H](C)CO)C[C@@H](C)[C@H](CN(C)C(=O)Nc1ccc(F)cc1)O2	nt	nt	nt	8.3	nt	nt
O=C(NN=C1CCCC1)c1n[nH]c2c1CCC2	-1.0	-5.4	0.6	-16.3	-12.9	-0.2
CCOC1=C2[C@H](c3ccccc3)N(S(=O)(=O)c3ccc(C)cc3)C(C(C)(C)C)[C@H]2C(C#N)(C#N)C(C#N)(C#N)C1 (stereo partly drawn)	nt	53.8*	-0.1	13.4	17.1	nt
O=C(Nc1cc(S(=O)(=O)N2CCOCC2)ccc1Cl)c1cc([N+](=O)[O-])ccc1Cl	-1.0	77.5*	0.3	nt	4.5	nt
COc1ccc(Cn2c(=O)[nH]c3cc(C(=O)N4CCN(c5ccccc5OC)CC4)ccc3c2=O)cc1	1.7	52.6*	0.5	nt	31.2	-2.6
CCOC(=O)c1ccc(-n2c(CN3CCC(C(N)=O)CC3)nc3ccc([N+](=O)[O-])cc3c2=O)cc1	-7.5	15.4	-0.1	-16.2	54.7*	0.7
CC(=O)N1[C@H](CN(C)C(=O)C2CCC2)[C@@H](c2ccccc2)[C@@H]1CO	nt	nt	nt	16.3	nt	nt
COC(=O)Nc1ccc(S(=O)(=O)N2CCCc3cccc(O)c32)cc1	-4.3	9.9	1.4	22.1	21.2	2.7
Cc1ccc(-n2c(C)cc(C(=O)COc3cccnc3[N+](=O)[O-])c2C)cc1	15.4	62.7*	0.7	-38.1	29.8	3.2
O=C(NCC1COc2ccccc2O1)c1ccc(F)c(S(=O)(=O)N2CCOCC2)c1 (stereo not drawn)	5.0	-4.1	0.0	-0.9	-0.9	nt
O=C(/C=C/Nc1ccccc1F)c1cccs1	12.9	63.6*	0.0	79.5*	-13.9	-4.5
Cc1cc(C(=O)COC(=O)c2ccc[nH]c2=O)c(C)n1-c1ccccc1	47.0*	58.4*	-0.1	nt	71.1*	0.3
COc1ccc(CCNC(=O)COC(=O)C23CC4CC(CC(C4)C2)C3)cc1	-0.3	13.6	-0.2	-8.2	3.5	-5.1
CNC(=O)c1ccsc1NC(=O)c1ccc(S(=O)(=O)N2CCCc3ccccc32)cc1	-1.5	76.2*	0.1	9.7	48.3	0.7
COc1ccc2c3c([nH]c2c1)[C@H](CO)N(C(=O)c1cccnc1)CC31CN(Cc2cccnc2)C1	nt	nt	nt	0.9	nt	nt
O=C(COC(=O)c1ccccc1NS(=O)(=O)c1cccs1)NCC12CC3CC(CC(C3)C1)C2	-11.5	29.7	-0.1	31.8	60.5*	0.0

Assay outcomes (PubChem BioAssay)
